{"source": "PubChem BioAssay (NCATS)", "note": "Inconclusive results are not listed. Entries that show only a call come without a potency. The source made the active and inactive calls. Calls come from the whole dose curve; as a rule, active = well fitted inhibition curve with a large enough effect; inconclusive = small, poorly fitted or top-dose-only effect; inactive = flat fitted curve, though single readings scatter. Potency is the fitted concentration of half-maximal effect.", "data": [{"tested_on": "AS120", "experiment": "qHTS profiling for inhibitors of Plasmodium falciparum proliferation (AID 504749); note: nearly all actives have a fitted effect of over 60% in size", "details": "P. falciparum in erythrocytes, SYBR Green DNA, 72 h; series mostly up to 12.8 µM", "method_in_brief": "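P. falciparum-infected erythrocytes (0.3% parasitemia, 2.5% hematocrit) incubated with compound 72 h at 37 C, 5% CO2. Parasite DNA detected by SYBR Green after lysis, overnight at room temperature; normalised to 0.29 uM artemisinin and DMSO.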", "values": [{"smiles": "CC1(C)S[C@H]2C(NC(=O)[C@@H](N)c3ccc(O)cc3)C(=O)N2[C@@H]1C(=O)O", "note": "(some centres undefined)", "Potency": "inactive"}, {"smiles": "CN(C)CCc1c[nH]c2ccc(CC3COC(=O)N3)cc12", "note": "(centres undefined)", "Potency": "inactive"}, {"smiles": "C[C@@]12CCC(=O)C=C1C=CC1C2CC[C@]2(C)C1CC[C@@]21CCC(=O)O1", "note": "(some centres undefined)", "Potency": "inactive"}, {"smiles": "CC(C)Oc1ccc2c(=O)cc(-c3ccccc3)oc2c1", "Potency": "inactive"}, {"smiles": "N[C@@H]1C(O)OC(CO)C(O)C1O", "note": "(some centres undefined)", "Potency": "inactive"}, {"smiles": "CC(=O)OCC(=O)[C@@]12OC3(CCCC3)OC1CC1C3CCC4=CC(=O)C=C[C@@]4(C)[C@]3(F)C(O)C[C@]12C", "note": "(some centres undefined)", "Potency": "11.2 µM (active)"}, {"smiles": "CCC(=O)O[C@@]1(C(=O)CCl)C(C)CC2C3CCC4=CC(=O)C=C[C@@]4(C)[C@]3(F)C(O)C[C@]21C", "note": "(some centres undefined)", "Potency": "10 µM (active)"}, {"smiles": "CC(=O)[C@]1(O)CCC2C3C=C(Cl)C4=CC(=O)C5CC5[C@@]4(C)C3CC[C@]21C", "note": "(some centres undefined)", "Potency": "inactive"}, {"smiles": "CO[C@]12C(COC(N)=O)C3=C(C(=O)C(C)=C(N)C3=O)N1CC1NC12", "note": "(some centres undefined)", "Potency": "0.562 µM (active)"}, {"smiles": "C[C@@]12C=CC(=O)C=C1CCC1C3CC(O)[C@@](O)(C(=O)CO)[C@]3(C)CC(O)[C@]12F", "note": "(some centres undefined)", "Potency": "inactive"}, {"smiles": "CCC1OC(=O)C(C)[C@@H](O[C@H]2C[C@@](C)(OC)C(O)C(C)O2)C(C)[C@@H](O[C@@H]2OC(C)CC(N(C)C)C2O)[C@@](C)(O)CC(C)C(=O)[C@@H](C)C(O)[C@]1(C)O", "note": "(some centres undefined)", "Potency": "inactive"}, {"smiles": "CC1C2CCC3C4CC=C5CC(N(C)C)CC[C@@]5(C)C4CC[C@@]32CN1C", "note": "(some centres undefined)", "Potency": "inactive"}, {"smiles": "CCC(C)C(=O)OC1CC(O)C=C2C=CC(C)C(CCC(O)CC(O)CC(=O)O)C21", "note": "(centres undefined)", "Potency": "inactive"}, {"smiles": "OCC1OC(n2cnc3c(=S)nc[nH]c32)C(O)C1O", "note": "(centres undefined)", "Potency": "inactive"}]}]}
